Measured values taken from PubChem BioAssay AID588456 (National Center for Advancing Translational Sciences (NCATS), 2011).
Out of some 390,000 compounds screened, about 55 (0.01%) were called active. Calls follow the shape of the dose curve; as a rule, active = well fitted inhibition curve with a large enough effect; inconclusive = small, poorly fitted or top-dose-only effect; inactive = no such curve, though single readings can be large or run the other way. Not all results are given here.

The compounds below were run against Thioredoxin reductase 1, cytoplasmic (Rattus norvegicus) (UniProt O89049) (assay: qHTS Assay for Substrates of Mammalian Selenoprotein Thioredoxin Reductase 1 (TrxR1): qHTS). Conditions: purified TrxR1 substrate turnover, NADPH consumption readout; series mostly up to 114 µM; activity change, negative = substrate turnover: at the top concentration.
From the text: The selenoprotein thioredoxin reductase (TrxR; EC 1.8.1.9) is a FAD containing homodimeric pyridine nucleotide-disulfide oxidoreductase with many cellular roles. Together with NADPH and its prime substrate thioredoxin (Trx), the enzyme forms the core of the Trx system. The mammalian Trx system exerts a wide spectrum of functions including redox regulation, antioxidant defense, regulation of transcription factors as well as support of cell growth and replication. Many of these functions involve the reduction of Trx, which may subsequently reduce a number of different substrates including ribonucleotide reductase, peroxiredoxins or NFkB. Mammalian TrxR itself also has a broad substrate specificity, reducing both protein and non-protein substrates, including low molecular weight compounds such as dehydroascorbate, lipoic acid, ubiquinone, and juglone. In addition, several drugs in clinical use for anticancer treatment are indeed known to target TrxR1.
This BioAssay is a validation of an NADPH fluorescence-based, dual-purpose qHTS rTrxR1 assay designed to find potential inhibitors and substrates of rTrxR1. For this particular BioAssay, actives are potential substrate. See related BioAssay for inhibition data deposition.
NIH Molecular Libraries Probe Production Network [MLPCN]
NIH Chemical Genomics Center [NCGC]
Assay Provider: Elias Arner, Karolinska Institute
Assay protocol: 2 uL of reagents (buffer in column 4 as negative control and 90 nM rTrxR1 in columns 1-3 and 5-48) were dispensed into Greiner black solid-bottom 1,536-well assay plates, followed by 1 uL of NADPH (400 uM final concentration) to each well. The plates were centrifuged at 1000 rpm for 15 seconds and subsequently incubated for 5 min at room temperature (~22 deg C) to allow for rTrxR1 reduction. Compounds (23 nL) were then transferred via Kalypsys pin tool equipped with 1536-pin array (10 nL slotted pins, V&P Scientific, San Diego, CA). In addition, a duplicate 2-fold serial dilution of the control compounds auranofin, a known gold-based TrxR1 inhibitor, and juglone (5-hydroxy-1,4-naphthoquinone), a natural TrxR1 substrate, were pin-transferred to columns 2 and 3, respectively. After incubation for 15 min at room temperature (~22 deg C), 1 uL of selenite (400 uM final concentration) were dispensed to each well. The plate was immediately transferred to a ViewLux high-throughput CCD imager (PerkinElmer), wherein kinetic measurements of NADPH fluorescence (Ex 340 nm, Em 450 nm) were acquired (8 minute kinetic read, see Table 1). Read 1 was utilized to assess the capacity of a compound to serve as an rTrxR1 substrate, i.e. a decrease in NADPH fluorescence compared to the no-compound background is an indication of a substrate behavior for that particular compound. For inhibitory activity of a compound, delta values, computed as the difference in fluorescence intensity between the first and last reads of an 8-minute time kinetic window, were used. All reagents were diluted in an assay buffer consisting of 50 mM Tris-HCl, pH 7.5, 2 mM EDTA, and 0.01% Tween-20.
Throughout the screen, reagent bottle and all liquid lines were made light-tight to minimize reagent degradation. All screening operations were performed on a fully integrated robotic system (Kalypsys, San Diego, CA) containing one RX-130 and two RX-90 anthropomorphic robotic arms (Staubli, Duncan, SC). Library plates were screened starting from the lowest and proceeding to the highest concentration, and a 'double-pinning' step of the highest concentration was required to access higher concentrations of compounds. Vehicle-only plates, with DMSO being pin-transferred to the columns 5-48, were inserted uniformly at the beginning and the end of each library in order to monitor and record any shifts in the background, which can be affected by reagent dispensers or loss in enzyme activity over time. […]
% is scaled to controls: 0 for no effect and ±100 for the full control effect.
Also: nearly all actives have a fitted effect of over 50% in size.

Chain of Thioredoxin reductase 1, cytoplasmic (Rattus norvegicus) (O89049 whole entry, looked up): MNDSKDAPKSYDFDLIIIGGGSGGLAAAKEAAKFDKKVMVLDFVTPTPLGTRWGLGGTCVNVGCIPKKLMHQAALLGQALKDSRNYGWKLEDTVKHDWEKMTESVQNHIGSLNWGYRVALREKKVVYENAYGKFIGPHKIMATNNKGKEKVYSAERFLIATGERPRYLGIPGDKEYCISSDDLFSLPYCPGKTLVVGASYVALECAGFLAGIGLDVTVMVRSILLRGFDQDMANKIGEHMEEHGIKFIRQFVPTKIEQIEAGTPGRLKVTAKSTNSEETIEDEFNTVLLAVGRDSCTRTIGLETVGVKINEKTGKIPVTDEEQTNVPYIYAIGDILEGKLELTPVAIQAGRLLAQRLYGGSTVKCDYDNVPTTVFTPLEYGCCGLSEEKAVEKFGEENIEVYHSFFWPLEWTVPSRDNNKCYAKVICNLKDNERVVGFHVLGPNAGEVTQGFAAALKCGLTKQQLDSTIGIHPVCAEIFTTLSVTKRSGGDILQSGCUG

Activity change, negative = substrate turnover, inactive:
Nc1ccc(/C=C/c2ccnc3ccccc23)c([N+](=O)[O-])c1 7.22% [at 0.0914 µM]
O=C(CCCn1c(=O)c2cccn2c2cccnc21)NCc1ccc(F)cc1 11.5%
Cc1ccc(S(=O)(=O)N2CCN(c3nc(-n4cnc5ccccc54)nc4ccccc34)CC2)cc1 21.2%
CSc1n[nH]c(-c2ccco2)n1 -1.88%
CN(C)c1ccc(/C=C2\C=Cc3ccccc32)cc1Br -5.98%
O=C(Nc1ccc2nc(SCCOc3ccccc3)sc2c1)c1ccco1 1.62%
Cn1nnnc1SCCCNCc1cccc(OCc2ccc(Cl)cc2)c1 1.64%
COc1ccc(/C=C/c2ccccn2)cc1OC 10.2%
Cc1csc(NCC(=O)c2c[nH]c3ccccc23)n1 2.82%
Nc1nc(N)c(N=O)c(N)n1 -7.44%
OC(CBr)C[n+]1cccc2cc(Br)ccc21 (stereo not drawn) -10.1%
O=C(c1cnn2c1NC(=C1CC1)C=C2C(F)F)N1CCc2ccccc2C1 -0.0564%
Cc1cccc(CN2Cc3cccc4c3[C@H](C=CC4)CC2=S)c1 0.496%
Cc1cc[n+](C2CCCCC2)cc1 7.57%
COc1cccc(Nc2nc3ccccc3c3nncn23)c1 4.82%
CC(NC(=O)c1cc(Sc2ccc(F)cc2F)nc2ccccc12)c1ccccc1 (stereo not drawn) -8.64% [at 57.1 µM]
Cc1ccc2cccc(NC(=O)c3ccc(OC(C)C)cc3)c2n1 -3.98%
CCc1ccc(Sc2cc(C(=O)NCCCOC(C)C)c3ccccc3n2)cc1 -2.53% [at 57.1 µM]
Nc1ncnc2c1c(I)cn2[C@@H]1C[C@H](N)[C@@H](O)[C@H]1O 9.12% [at 57.1 µM]
Cc1ccc(NC(=O)c2cc3cc(C)ccc3n2C)cc1 39.4%
O=C1COc2ccc(-c3csc(-c4ccc(Cl)cc4)n3)cc2N1 2.22%
CC(C)(C)c1ccc(C(=O)C[n+]2cccc3cc(Cl)ccc32)cc1 -5.71%
OC(Cc1ccc2ccccc2n1)c1ccc(Cl)c(Cl)c1 (stereo not drawn) 8.06%
CO[C@H]1O[C@@H]2O[C@@]3(C)CC[C@@H]4[C@@H](C)CC[C@@H]([C@H]1C)[C@@]24OO3 0.883%
CCOC(=O)c1cc(-c2ccccc2)n(-c2cccc(C(=O)Nc3cc(OC)cc(OC)c3)c2)c1C 3.42% [at 57.1 µM]
CCOC(=O)c1c(C)[nH]c(CCC(=O)Nc2ccc(OC)c(OC)c2)c1C -1.04% [at 57.1 µM]
CCc1ccccc1NC(=O)Cn1c(=O)n(-c2cccc(C)c2)c(=O)c2c1c1cc(OC)ccc1n2C 9.12%
CN(CCC#N)c1ccc(C=O)cc1 -11.2%
COc1ccccc1N1CCN(C2C(=O)c3ccccc3N2C(C)=O)CC1 (stereo not drawn) 1.92% [at 57.1 µM]
CCOc1ccc(NC(=O)C(CC(C)C)N2Cc3ccccc3C2=O)cc1 (stereo not drawn) -4.22%
CN(C)CCCn1c(-c2ccc(Cl)cc2)csc1=Nc1ccccc1 -1.54% [at 57.1 µM]
CC1(C)CCc2cc(S(=O)(=O)N3CCN(c4nc(-c5cccs5)nc5ccccc45)CC3)ccc2O1 2.89%
C=C1C=C(C)n2ncc(C(=O)Nc3ccccc3O)c2N1 1.54%
COC(=O)C1=C(C(=O)OC)[C@@H]2N(Cc3ccccc3)c3ccccc3[C@@]23C[C@@H](C(=O)OC)N(S(=O)(=O)c2ccc(C(F)(F)F)cc2)C3=N1 -10.9%
CCOc1ccc(N2CC(C)Cn3c2nc2c3c(=O)n(Cc3c(F)cccc3Cl)c(=O)n2C)cc1 (stereo not drawn) -1.89%
C=C1C=C(C(F)F)n2ncc(C(=O)NCCc3ccccc3OC)c2N1 -2.11%
Cc1ccc(NC(=O)C(Cc2ccccc2)NS(=O)(=O)c2ccc3c(c2)oc(=O)n3C)cc1C (stereo not drawn) -0.578%
CCOc1ccc(Nc2ncnc3scc(-c4ccc(OC)cc4)c23)cc1 3.1% [at 57.1 µM]
COc1cccc(CNCCSc2nnnn2C)c1OCc1ccccc1Cl 8.42% [at 11.4 µM]
Cc1ccc(Cn2cnc3c(cnn3C(C)(C)C)c2=O)c(F)c1 1.87%
COc1cc(C(=O)Nc2ccc(OCc3cc(=O)n4ccc(C)cc4n3)cc2)cc(OC)c1OC 8.56% [at 57.1 µM]
CC1CCCN(c2nc3c(S(=O)(=O)c4ccc(C(C)C)cc4)nnn3c3ccsc23)C1 (stereo not drawn) 29.8%
Cc1[nH]c2ccccc2c1C(=O)C(=O)N(C)c1ccccc1 1.64%
CN(CC(=O)Nc1ccccc1F)S(=O)(=O)c1ccc2c(c1)c(=O)n(C)c(=O)n2C 7.12%
COc1ccccc1CNC(=O)C(=O)NCC(c1ccco1)S(=O)(=O)c1ccc(F)cc1 (stereo not drawn) -4.27% [at 57.1 µM]
CCOc1ccccc1CNC(=O)C1CCCN(S(=O)(=O)c2ccc3c(ccn3C)c2)C1 (stereo not drawn) 6.22% [at 57.1 µM]
CN(Cc1ccccc1)c1ccc(/C=C/c2ccnc3ccccc23)cc1 -8.75%
Oc1ccccc1-c1nc(/C=C/c2ccc(F)cc2)no1 6.31%
CC(C)Cn1c(-c2ccc(S(=O)(=O)N3CCOCC3)cc2)csc1=Nc1cc(Cl)ccc1Cl 3.11%
COc1cc(OC)c(OC)cc1/C=C1\C=Cc2ccccc21 6.44% [at 0.0914 µM]
Cc1cccc(C(=O)N2CCc3cc(CNC(=O)Cc4ccc(F)cc4)ccc32)c1 -5.32% [at 57.1 µM]
Cc1nnc(SCC(=O)NCc2ccccc2Cl)c2nn(-c3ccccc3)c(C)c12 -2.94%
Brc1cccc[n+]1Cc1cccc(C[n+]2ccccc2Br)c1 -9.86%
COc1cc2[nH]c(=O)n(Cc3ccc(C(=O)NCc4ccc(C)cc4)cc3)c(=O)c2cc1OC 3.98% [at 2.29 µM]
CN(C)c1ccc(/C=N\Nc2ccc([N+](=O)[O-])cc2[N+](=O)[O-])cc1Cl -5.6%
COc1cc2nc(Cl)nc(NC3CC3)c2cc1OC -7.58%
Cc1nnc(C)n1-c1ccc(C(=O)Nc2cccc(Br)c2)cc1 0.591% [at 57.1 µM]
Cc1ccc(C=O)cc1Cl 7.59%
Cc1ccc(-c2nnc3ccc(SCC(N)=O)nn23)cc1 11.6%
CN(C)c1ccc(C=Nc2ccc(/C=C/c3ccnc4ccccc34)cc2)cc1 -26.7%
Cc1nnc(NCc2ccccc2)c2c1nnn2Cc1ccc(F)cc1 -11.2%
CN(C)c1ccc(/C=C/c2sc3ccccc3[n+]2CCCCBr)cc1 -1.1%
CC(C)(C(=O)NO)c1ccccc1 7.41%
O=C1O/C(=C\c2ccc(O)cc2)C(O)=C1c1ccc(O)cc1 -5.92%
NC1CCN(O)C1=O (stereo not drawn) 6.14% [at 57.1 µM]
C=COC(=O)N1CCN(/[N+]([O-])=N/Oc2ccc([N+](=O)[O-])cc2[N+](=O)[O-])CC1 10.5% [at 0.457 µM]
O=C(O)c1c(Br)c(Br)c(Br)c(Br)c1C1c2ccc(O)cc2Oc2cc(O)ccc21 -0.493%
O=C(NCCCO)C(=O)Nc1c2c(nn1-c1ccc(F)cc1)CSC2 -2.34% [at 57.1 µM]
C(=Nc1ccc(/C=C/c2ccnc3ccccc23)cc1)c1cc2c3c(c1)CCCN3CCC2 -2.53%
Cc1ccc2nc3c(cc(C(=O)NC4CCCCC4)c(=N)n3C(C)C)c(=O)n2c1 203%
Cc1ccc(CN(C(=O)COc2ccc(Cl)cc2C)C2CCS(=O)(=O)C2)o1 (stereo not drawn) -0.557%
CCOc1n[nH]c(-c2ccccc2)n1 -11%
COc1ccc(CCNC(=O)CCCCn2c(=O)c3ccccc3n(Cc3ccccc3C)c2=O)cc1OC -7.44%
CS(=O)c1ccc(/C=C2\C=Cc3ccccc32)cc1 (stereo not drawn) 1.35% [at 0.0914 µM]
COc1ccccc1NC(=O)C1=C(C)Nc2ncnn2C1c1sccc1C (stereo not drawn) 3.43% [at 57.1 µM]
Cc1ccc(C2C=C(c3ccc(Cl)cc3)Nc3nc(NC(=O)CCC(=O)O)nn32)cc1 (stereo not drawn) 19% [at 57.1 µM]
C/C=C/NNC(=O)Cc1ccc(OC)cc1 4.71%
CCOC(=O)c1ccc(NC(=O)CCS(=O)(=O)c2ccc3c(c2)oc(=O)n3C)cc1 2.83%
COCCCNC(=O)c1ccc(NC(=O)c2nsc3ccccc23)cc1 1.31% [at 57.1 µM]
CC1(C)C=Cc2c(ccc(C(=O)/C=C/c3ccccc3)c2O)O1 6.76%
CCN(CC)/[N+]([O-])=N/OCOC(=O)Cc1c(C)n(C(=O)c2ccc(Cl)cc2)c2ccc(OC)cc12 12.6% [at 0.457 µM]
CC(=O)/C(C)=N/O 3.07% [at 57.1 µM]
COc1ccc(CN(Cc2ccccc2)C(=O)c2ccc(O)cc2)cc1COc1ccc(NC(C)=O)cc1 -9.25%
O=C(CSc1nc2c(c(=O)[nH]1)CN(Cc1ccc(F)cc1)CC2)Nc1ccccc1Cl 17.6%
O=C(COc1ccccc1)OCc1cc(=O)n2nc(-c3cccs3)sc2n1 0.495% [at 57.1 µM]
Cc1cccc(NC(=O)COC(=O)c2ccccc2OCc2cccc(Br)c2)c1 -1.38%
CN(C)C1=C2C=CC=CC2/C(=C2/C=Cc3ccccc32)C=C1 (stereo not drawn) -4.06%
CSc1nc(-c2ccccc2Cl)nc2c1Cc1c(CO)cnc(C)c1O2 -7.75%
CN(C)c1ccc(/C=C/c2sc3ccccc3[n+]2C)cc1 -3.98%
Cc1cccc(NC(=O)c2ccc3nc(C(C)C)oc3c2)c1C 4.38% [at 57.1 µM]
O=C(Nc1ccccc1C(F)(F)F)c1nc(S(=O)(=O)Cc2ccccc2F)ncc1Cl -1.77%
CN(C)c1ccc(/C=C/C=C/c2ccnc3ccccc23)cc1 -10.2%
CCCCCCC1(C)NC(c2ccc3c(c2)OCO3)=CC(c2ccccc2O)N1 (stereo not drawn) -0.425%
SCc1nc2ccc(Cl)cc2[nH]1 6.82%
Cc1ccc2nc(COc3cccc(NC(=O)Nc4ccc(C)c(Cl)c4)c3)cc(=O)n2c1 4.87% [at 57.1 µM]
O=C1C[C@H]2C=CCc3cccc(c32)CN1Cc1ccccc1 1.88%
O=C1CCC[C@@H]2C[C@@]3(C[C@@H]4CCN1[C@H]24)Nc1ccccc1NC3=NCc1ccccc1 0.601%
CCCCOc1ccc(CN2C(=O)C(=O)c3cc(Br)cc(C)c32)cc1OC -13.6%
CCN(CC)c1ccc(/C=C/c2c(C)cnc3ccc(C)cc23)cc1 0.74%
CCOc1ccc(CCNC(=O)Cn2nc(CC)n3c(cc4sc(CC)cc43)c2=O)cc1OCC 5.63%
CCC(C)N(c1ccc(/C=C/c2ccnc3ccccc23)cc1)C(C)CC (stereo not drawn) -24.3%
O=C(COc1ccccc1C(=O)Nc1ccccc1)Nc1cccc(F)c1 -2.82%
CCCCOc1ccc(C(=O)NO)cc1 7.06%
